Residue numbers refer to the chain shown, from its start.
Assays:
Experiment in all cases: PBM; 200 nM protein, PBS
Conditions in all cases: dsDNA, one strand shown
SIX6 [1] = biological target: T1, SIX6 (Homo sapiens, UniProt O95475 114-200, L167I)
T1 sequence: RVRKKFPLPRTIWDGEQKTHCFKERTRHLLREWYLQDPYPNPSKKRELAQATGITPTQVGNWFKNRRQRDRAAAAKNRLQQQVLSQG

SIX6 [2] = biological target: T2, SIX6 (Homo sapiens, UniProt O95475 114-200, L143V)
T2 sequence: T1 sequence with L30V, I54L

SIX6 [3] = biological target: T3, SIX6 (Homo sapiens, UniProt O95475 114-200, H141N)
T3 sequence: T1 sequence with H28N, I54L

SIX6 [4] = biological target: T4, SIX6 (Homo sapiens, UniProt O95475 114-200, T165P)
T4 sequence: T1 sequence with T52P, I54L

SIX6 [5] = biological target: T5, SIX6 (Homo sapiens, UniProt O95475 114-200, L167M)
T5 sequence: T1 sequence with I54M

SIX6 [6] = biological target: T6, SIX6 (Homo sapiens, UniProt O95475 114-200, L143M)
T6 sequence: T1 sequence with L30M, I54L

SIX6 [7] = biological target: T7, SIX6 (Homo sapiens, UniProt O95475 114-200, L143I)
T7 sequence: T1 sequence with L30I, I54L

SIX6 [8] = biological target: T8, SIX6 (Homo sapiens, UniProt O95475 114-200, T165G)
T8 sequence: T1 sequence with T52G, I54L

SIX6 [9] = biological target: T9, SIX6 (Homo sapiens, UniProt O95475 114-200, T139Q)
T9 sequence: T1 sequence with T26Q, I54L

SIX6 [10] = biological target: T10, SIX6 (Homo sapiens, UniProt O95475 114-200, T165A)
T10 sequence: T1 sequence with T52A, I54L

SIX6 [11] = biological target: T11, SIX6 (Homo sapiens, UniProt O95475 114-200, L167V)
T11 sequence: T1 sequence with I54V

SIX6 [12] = biological target: T12, SIX6 (Homo sapiens, UniProt O95475 114-200)
T12 sequence: T1 sequence with I54L

SIX6 [13] = biological target: T13, SIX6 (Homo sapiens, UniProt O95475 114-200, T165I)
T13 sequence: T1 sequence with T52I, I54L

NKX3-2 [14] = biological target: NKX3-2 (Homo sapiens, UniProt P78367 192-278, P234S)
NKX3-2 [15] = biological target: NKX3-2 (Homo sapiens, UniProt P78367 192-278)
Sequence of NKX3-2 (Homo sapiens, UniProt P78367 192-278) (P78367 192-278): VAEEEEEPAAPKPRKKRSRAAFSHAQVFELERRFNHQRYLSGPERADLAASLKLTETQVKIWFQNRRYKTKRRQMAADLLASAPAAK

Sequence of NKX3-2 (Homo sapiens, UniProt P78367 192-278, P234S) (P78367 192-278 P234S): as the sequence (P78367 192-278) above, with P43S counted along it

| Sequence | binding signal (SIX6 [1]) | binding signal (SIX6 [2]) | binding signal (SIX6 [3]) | binding signal (SIX6 [4]) | binding signal (SIX6 [5]) | binding signal (SIX6 [6]) | binding signal (SIX6 [7]) | binding signal (SIX6 [8]) | binding signal (SIX6 [9]) | binding signal (SIX6 [10]) | binding signal (SIX6 [11]) | binding signal (SIX6 [12]) | binding signal (SIX6 [13]) | binding signal (NKX3-2 [14]) | binding signal (NKX3-2 [15]) |
| --- | --- | --- | --- | --- | --- | --- | --- | --- | --- | --- | --- | --- | --- | --- | --- |
| GCCGCGCA | 8.96 upbm affinity estimate (log intensity, higher = more binding, comparable within an allelic series) | 8.97 upbm affinity estimate (log intensity, higher = more binding, comparable within an allelic series) | 8.91 upbm affinity estimate (log intensity, higher = more binding, comparable within an allelic series) | 8.97 upbm affinity estimate (log intensity, higher = more binding, comparable within an allelic series) | 8.9 upbm affinity estimate (log intensity, higher = more binding, comparable within an allelic series) | 8.97 upbm affinity estimate (log intensity, higher = more binding, comparable within an allelic series) | 8.96 upbm affinity estimate (log intensity, higher = more binding, comparable within an allelic series) | 8.81 upbm affinity estimate (log intensity, higher = more binding, comparable within an allelic series) | 8.99 upbm affinity estimate (log intensity, higher = more binding, comparable within an allelic series) | 8.86 upbm affinity estimate (log intensity, higher = more binding, comparable within an allelic series) | 8.86 upbm affinity estimate (log intensity, higher = more binding, comparable within an allelic series) | 8.91 upbm affinity estimate (log intensity, higher = more binding, comparable within an allelic series) | 8.89 upbm affinity estimate (log intensity, higher = more binding, comparable within an allelic series) | – | – |
| CGGCGGAA | 8.84 upbm affinity estimate (log intensity, higher = more binding, comparable within an allelic series) | 8.9 upbm affinity estimate (log intensity, higher = more binding, comparable within an allelic series) | 8.85 upbm affinity estimate (log intensity, higher = more binding, comparable within an allelic series) | 9.07 upbm affinity estimate (log intensity, higher = more binding, comparable within an allelic series) | 8.95 upbm affinity estimate (log intensity, higher = more binding, comparable within an allelic series) | 8.9 upbm affinity estimate (log intensity, higher = more binding, comparable within an allelic series) | 8.96 upbm affinity estimate (log intensity, higher = more binding, comparable within an allelic series) | 9.04 upbm affinity estimate (log intensity, higher = more binding, comparable within an allelic series) | 8.95 upbm affinity estimate (log intensity, higher = more binding, comparable within an allelic series) | 8.82 upbm affinity estimate (log intensity, higher = more binding, comparable within an allelic series) | 8.8 upbm affinity estimate (log intensity, higher = more binding, comparable within an allelic series) | 8.95 upbm affinity estimate (log intensity, higher = more binding, comparable within an allelic series) | 8.9 upbm affinity estimate (log intensity, higher = more binding, comparable within an allelic series) | – | – |
| AAGGCCGC | 8.93 upbm affinity estimate (log intensity, higher = more binding, comparable within an allelic series) | 8.99 upbm affinity estimate (log intensity, higher = more binding, comparable within an allelic series) | 8.93 upbm affinity estimate (log intensity, higher = more binding, comparable within an allelic series) | 8.98 upbm affinity estimate (log intensity, higher = more binding, comparable within an allelic series) | 8.92 upbm affinity estimate (log intensity, higher = more binding, comparable within an allelic series) | 8.92 upbm affinity estimate (log intensity, higher = more binding, comparable within an allelic series) | 8.97 upbm affinity estimate (log intensity, higher = more binding, comparable within an allelic series) | 8.93 upbm affinity estimate (log intensity, higher = more binding, comparable within an allelic series) | 8.96 upbm affinity estimate (log intensity, higher = more binding, comparable within an allelic series) | 8.9 upbm affinity estimate (log intensity, higher = more binding, comparable within an allelic series) | 8.89 upbm affinity estimate (log intensity, higher = more binding, comparable within an allelic series) | 8.92 upbm affinity estimate (log intensity, higher = more binding, comparable within an allelic series) | 8.95 upbm affinity estimate (log intensity, higher = more binding, comparable within an allelic series) | 10.5 upbm affinity estimate (log intensity, higher = more binding, comparable within an allelic series) | 10.6 upbm affinity estimate (log intensity, higher = more binding, comparable within an allelic series) |
| GGGTATCA | 11.7 upbm affinity estimate (log intensity, higher = more binding, comparable within an allelic series) | 10.5 upbm affinity estimate (log intensity, higher = more binding, comparable within an allelic series) | 11.7 upbm affinity estimate (log intensity, higher = more binding, comparable within an allelic series) | 9.44 upbm affinity estimate (log intensity, higher = more binding, comparable within an allelic series) | 11 upbm affinity estimate (log intensity, higher = more binding, comparable within an allelic series) | 11.4 upbm affinity estimate (log intensity, higher = more binding, comparable within an allelic series) | 10.6 upbm affinity estimate (log intensity, higher = more binding, comparable within an allelic series) | 11.8 upbm affinity estimate (log intensity, higher = more binding, comparable within an allelic series) | 11.6 upbm affinity estimate (log intensity, higher = more binding, comparable within an allelic series) | 11.6 upbm affinity estimate (log intensity, higher = more binding, comparable within an allelic series) | 11.6 upbm affinity estimate (log intensity, higher = more binding, comparable within an allelic series) | 11.4 upbm affinity estimate (log intensity, higher = more binding, comparable within an allelic series) | 11.5 upbm affinity estimate (log intensity, higher = more binding, comparable within an allelic series) | – | – |
| ACTGATAC | 11.3 upbm affinity estimate (log intensity, higher = more binding, comparable within an allelic series) | 10.3 upbm affinity estimate (log intensity, higher = more binding, comparable within an allelic series) | 11.3 upbm affinity estimate (log intensity, higher = more binding, comparable within an allelic series) | 9.79 upbm affinity estimate (log intensity, higher = more binding, comparable within an allelic series) | 10.5 upbm affinity estimate (log intensity, higher = more binding, comparable within an allelic series) | 10.9 upbm affinity estimate (log intensity, higher = more binding, comparable within an allelic series) | 10.4 upbm affinity estimate (log intensity, higher = more binding, comparable within an allelic series) | 11.3 upbm affinity estimate (log intensity, higher = more binding, comparable within an allelic series) | 11.3 upbm affinity estimate (log intensity, higher = more binding, comparable within an allelic series) | 11.2 upbm affinity estimate (log intensity, higher = more binding, comparable within an allelic series) | 10.9 upbm affinity estimate (log intensity, higher = more binding, comparable within an allelic series) | 11 upbm affinity estimate (log intensity, higher = more binding, comparable within an allelic series) | 11 upbm affinity estimate (log intensity, higher = more binding, comparable within an allelic series) | – | – |
| GTATATCA | 11.2 upbm affinity estimate (log intensity, higher = more binding, comparable within an allelic series) | 10.5 upbm affinity estimate (log intensity, higher = more binding, comparable within an allelic series) | 11.3 upbm affinity estimate (log intensity, higher = more binding, comparable within an allelic series) | 9.99 upbm affinity estimate (log intensity, higher = more binding, comparable within an allelic series) | 10.9 upbm affinity estimate (log intensity, higher = more binding, comparable within an allelic series) | 11.1 upbm affinity estimate (log intensity, higher = more binding, comparable within an allelic series) | 10.5 upbm affinity estimate (log intensity, higher = more binding, comparable within an allelic series) | 11.2 upbm affinity estimate (log intensity, higher = more binding, comparable within an allelic series) | 11.2 upbm affinity estimate (log intensity, higher = more binding, comparable within an allelic series) | 11.2 upbm affinity estimate (log intensity, higher = more binding, comparable within an allelic series) | 11 upbm affinity estimate (log intensity, higher = more binding, comparable within an allelic series) | 11.1 upbm affinity estimate (log intensity, higher = more binding, comparable within an allelic series) | 11.2 upbm affinity estimate (log intensity, higher = more binding, comparable within an allelic series) | – | – |
